According to PubChem BioAssay (Tox21):
Results filed as inconclusive are left out. Where a call stands in place of a potency, no number is given. Activity calls are given as the source filed them. Calls follow the shape of the dose curve; as a rule, active = well fitted cell-killing curve with a large enough effect in the repeat runs; inconclusive = weak or mixed curves, or effect the other way; inactive = flat fitted curve, though single readings scatter.

test: qHTS assay to identify small molecule agonists of the sonic hedgehog signaling (Shh) pathway - cell viability counter screen (AID 1259366); conditions: NIH/3T3 Gli1-Luc viability, CellTiter-Fluor, 24 h; series mostly up to 92.4 µM; also: nearly all actives have a fitted effect of over 50% in size
From the text: National Center for Advancing Translational Sciences [NCATS]
NIH Chemical Genomics Center [NCGC]
U.S. Environmental Protection Agency [EPA]
National Institutes of Environmental Health Sciences [NIEHS]
National Toxicology Program [NTP]
U.S. Food and Drug Administration [FDA]
The sonic hedgehog (Shh) pathway is essential for normal embryonic development. Dysregulation of the Shh pathway can cause severe developmental defects in organs. Therefore chemicals that interfere with the pathway are potential developmental toxicants. A cell line designated 3T3Gli1-Luc (DMB/OARSA/CFSAN/FDA, Laurel, MD), a NIH/3T3 derived clone containing stably integrated Gli1-Luc reporter is used to detect chemical interference of the Shh pathway, by changes in the expression of the firefly Luc gene under the control of the Gli1 transcriptional response element. This cell line was used to screen Tox21 libraries for identifying and prioritizing the potential developmental toxicants that interfere Shh pathway. The cytotoxicity of the compounds was tested in parallel by measuring the cell viability using CellTiter-Fluor assay system (Promega, Madison, WI) in the same wells.
Tox21 Assay Protocol Summary:
3T3 Gli1-Luc cells were dispensed at 2,000 per well in 5uL of culture medium into white solid bottom 1536-well plates (Greiner Bio-One, Monroe, NC) using a Multidrop Combi (Thermo Scientific, Waltham, MA) dispenser. The assay plates were incubated at 37 C and 5% CO2 for 4hr, and then 23nL of compounds dissolved in DMSO and positive control were transferred using a Pintool station (Wako, San Diego, CA). The assay plates were incubated at 37C and 5% CO2 for 24hr. For viability read, after 23hr of compound treatment, 1uL of CellTiter-Fluor reagent (Promega Corporation, Madison, WI) was added to each well of the assay plates using Flying Reagent Dispenser (FRD, Aurora Discovery, San Diego, CA) and incubated the assay plates at 37C for 1hr. The fluorescence signal was quantified using a ViewLux plate reader (Perkin Elmer, Shelton, CT).
Potency is read from the fitted curve at half-maximal effect.

Compound	Potency
CC[C@H](C)[C@H](N)C(=O)O	inactive
O=c1[nH]cnc2ccccc12	inactive
Cc1ccccc1N=Nc1ccc(N=Nc2c(O)ccc3ccccc23)c(C)c1	inactive
NC(N)=NN=C(/C=C/c1ccc([N+](=O)[O-])o1)/C=C/c1ccc([N+](=O)[O-])o1	2.37 µM (active)
COc1ccc(OC)c(OC)c1	inactive
N#CCCNCCC#N	inactive
O=C(c1ccccc1)c1ccc2n1CCC2C(=O)O (stereo not given)	inactive
Cn1sccc1=O	48.6 µM (active)
CN1CCC(=C2c3ccccc3CCc3sccc32)CC1	inactive
Cl/C(=C\n1cncn1)c1ccc(Cl)cc1Cl	inactive
CC(C)CC=O	inactive
O=C(O)Cn1c(C(=O)Nc2nc(-c3ccccc3Cl)cs2)cc2ccccc21	inactive
CCCCCCCCCC(=O)OCC	inactive
Nc1nc(N)c(-c2ccccc2)s1	inactive
CCCCOC(=O)c1ccccc1C(=O)OCC(CC)CCCC (stereo not given)	inactive
Oc1ccc(C(O)CNCCCCCCNCC(O)c2ccc(O)c(O)c2)cc1O (stereo not given)	8.41 µM (active)
CCCCOC(O)CC (stereo not given)	inactive
Cc1ccccn1	inactive
O=C(/C=C/c1ccc(O)c(O)c1)O[C@@H]1C[C@](O)(C(=O)O)C[C@@H](O)[C@H]1O	inactive
Cc1ccc(C(C)c2ccc(C)c(C)c2)cc1C	inactive

Compound	Potency
CCN(CC)C(C)CN1c2ccccc2Sc2ccccc21 (stereo not given)	inactive
Cc1ncsc1CCO	inactive
CC(C)c1cccc(C(C)C)c1NC(=O)NS(=O)(=O)c1cc(C(C)(C)O)co1	inactive
CN1CCC(OC(c2ccccc2)c2ccccc2)CC1	inactive
O=C1c2cccc(O)c2C(=O)c2c(O)cc(CO)cc21	inactive
CCCCCCCCCCCCCCC1CO1 (stereo not given)	inactive
O=C(O)Cc1sc(-c2ccccc2)nc1-c1ccc(Cl)cc1	inactive
CCCCCCCCCCCCCCCBr	inactive
O=C(c1ccc(O)cc1)c1ccc(O)cc1	inactive
c1ccc(OCc2ccc(CCCN3CCOCC3)cc2)cc1	inactive
CCC(=O)OC(C)(C)C1CC=C(C)CC1 (stereo not given)	inactive
CC(=O)NCCCS(=O)(=O)O	inactive
O=C1[C@H](CC[C@H](O)c2ccc(F)cc2)[C@@H](c2ccc(O)cc2)N1c1ccc(F)cc1	inactive
O=C(O)[C@@H]1[C@H]2C[C@H]3c4[nH]c5ccccc5c4CCN3C[C@@H]2CC[C@@H]1O	inactive
CCCCCCc1ccc(N)cc1	inactive
Oc1ccc(O)c2c(O)cccc12	inactive
O=C(Cl)c1c(Cl)cccc1Cl	inactive
CC(C)CCCCCCOC(=O)c1ccc(C(=O)OCCCCCCC(C)C)c(C(=O)OCCCCCCC(C)C)c1	inactive
CC1CCc2cc(F)cc3c(=O)c(C(=O)O)cn1c23 (stereo not given)	inactive
Nc1cnn([C@@H]2O[C@H](CO)[C@@H](O)[C@H]2O)c(=O)n1	inactive
